Among all 1,200 compounds or so, about 970 (81%) were called active. How the calls were made is not given here. So high a share suggests a set chosen from earlier hits. Not all results are given here. Potency and affinity values are given separately. Non-standard residues stand in square brackets, D forms with d. Residues, ends and D or L forms follow the SMILES beside them. *: point of attachment. Ac5c = NC1(C(=O)O)CCCC1; Cbz = O=C(OCc1ccccc1)*
Each molecule was assayed against Transforming acidic coiled-coil-containing protein 3 (Homo sapiens) (UniProt Q9Y6A5) (assay: inhibition of ARNT PAS-B/TACC3 complex formation – biochemical, AlphaScreen, cherry-picked samples, confirmation (AID 651703;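 further: TACC3 partner is the GST-tagged E629A mutant dimer; hits lower the signal meaning they disrupt ARNT binding to TACC3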)). Details: AlphaScreen His-ARNT PAS-B / GST-TACC3 binding, luminescence; series mostly up to 68 µM.

outcome, inactive:
COc1ccc(-c2nc(CN3CCC(C(=O)NC4CCCc5ccccc54)CC3)c(C)o2)cc1OC (stereo not drawn)
O=C(C[C@@H]1CC[C@H](NC(=O)CN2CCOCC2)[C@H](CO)O1)NCCc1ccncc1
CN(C)S(=O)(=O)N1CCN(S(=O)(=O)c2ccc(F)cc2)CC1
Cc1nnc(NC(=O)CSc2nnc(CNC(=O)c3ccc(F)cc3)o2)s1
COc1ccc2cc1Oc1ccc(cc1)C[C@H]1c3cc(c(OC)cc3CCN1C)Oc1c(OC)c(OC)cc3c1[C@@H](C2)N(C)CC3
CCC(C(=O)Nc1ncn[nH]1)(C(F)(F)F)C(F)(F)F
CC(=O)c1cccc(NC(=O)N2CCCC2C(=O)NCc2ccccc2)c1 (stereo not drawn)
COc1ccc(/C(C)=N\NC(=O)CSc2nnc(C)s2)cc1
O=C(NCC1CC1)c1cc(-c2ccccc2)on1
NS(=O)(=O)c1ccc(CCNC(=O)c2ccc3c(c2)OCO3)cc1
O=C(NCCCO)c1cc(-c2ccccc2)on1
Oc1c(Br)cccc1/C=N/c1ncn[nH]1
Cn1c(=NC(=O)c2cnccn2)sc2ccccc21
O=C1NC[C@H](c2ccccc2)OC(=O)[C@H](Cc2ccc(F)cc2)CC/C=C/C[C@@H]1CC(=O)N(CCO)Cc1ccccc1
COc1ccc(Nc2nc(N)nc(CN3CCOCC3)n2)cc1
Fc1ccc(/C=N/Nc2ncnc3nc[nH]c23)cc1F
CCn1c(Cc2ccccc2)nnc1SCC(=O)Nc1ccc(N)cc1
COCCNC(=O)Cn1cc(C(=O)c2cccs2)c2ccccc21
C[C@H]1CCCCO[C@H](CN(C)C(=O)Nc2ccc(F)cc2)[C@@H](C)CN([C@@H](C)CO)C(=O)c2cc(NS(=O)(=O)c3ccc(Cl)cc3)ccc2O1
CC(OC(=O)Cc1c(F)cccc1Cl)C(=O)NC1(C#N)CCCCC1 (stereo not drawn)
Nc1ccc(C(=O)Nc2ccc3c(O)cc(S(=O)(=O)O)cc3c2)cc1
Cc1cc2c(NC(=O)CC(C)(C)CC(=O)O)cccc2nn1
O=C(O)c1ccc(Br)c(S(=O)(=O)N2CCCC2)c1
CCN1CCN(c2ccc(NC(=O)c3cccc(S(=O)(=O)N4CCCC4)c3)cc2)CC1
COc1cc(/C=N/NC(=O)CCN2CCN(c3ccccc3)CC2)cc(OC)c1OC
O=C(Nc1cn2ccccc2n1)c1cc(-c2ccccc2)on1
CC(NC(=O)COC(=O)c1ccc([N+](=O)[O-])o1)c1ccccc1 (stereo not drawn)
COC(=O)c1[nH]c2ccc(C)cc2c1NC(=O)c1ccccc1[N+](=O)[O-]
O=C(NC1CCc2ccccc2C1)c1cc(-c2ccccc2)on1 (stereo not drawn)
Cc1ccccc1Oc1nc(-c2ccccn2)nc2ccccc12
CCOC(=O)CC(NC(=O)Cc1ccc(F)cc1)c1ccccc1Cl (stereo not drawn)
COc1cc(C2Nc3ccccc3C(=O)N2NS(C)(=O)=O)c([N+](=O)[O-])cc1OC (stereo not drawn)
NC1=NN=C(N2N=C(c3ccccc3)CC2(O)C(F)(F)F)n2ncnc2C1 (stereo not drawn)
O=C1C=C(O)c2cccc(O)c2C1=O
CCc1c(C)sc(NC(=O)C2CC(c3c(F)cccc3Cl)=NO2)c1C#N (stereo not drawn)
CC[C@]1(O)CC2CN(CCc3c([nH]c4ccccc34)[C@@](C(=O)OC)(c3cc4c(cc3OC)N(C=O)[C@H]3[C@@](O)(C(=O)OC)[C@H](OC(C)=O)[C@]5(CC)C=CCN6CC[C@]43[C@@H]65)C2)C1 (stereo partly drawn)
COc1ccccc1C(=O)Nc1ccccc1N1CCCCC1
O=C(C[C@H]1C=C[C@@H](NC(=O)Nc2ccccc2)[C@@H](CO)O1)NCc1ccccn1
Cc1ccc(N(C)S(=O)(=O)c2cccc(C(=O)Oc3ccc4c(C)cc(=O)oc4c3)c2)cc1
Cc1ccc(S(=O)(=O)Cn2nnnc2C(c2ccccc2)N2CCN(c3ccccc3)CC2)cc1 (stereo not drawn)
O=C(NC1Cc2ccccc2C1)[C@H]1N[C@H]2c3cccc(=O)n3C[C@H]2[C@@H]1CO
Cc1[nH]n(-c2ccccc2)c(=O)c1C(c1ccc(O)c([N+](=O)[O-])c1)c1c(C)[nH]n(-c2ccccc2)c1=O
Cc1[nH]n(-c2ccccc2)c(=O)c1C(c1ccc(C(=O)O)cc1)c1c(C)[nH]n(-c2ccccc2)c1=O
COc1ccc(CCNC(=O)C23CCC(C)(C(=O)C2Br)C3(C)C)cc1OC (stereo not drawn)
Cn1c(CCNC(=O)c2ccc(Cl)c(Cl)c2)nnc1SCc1ccc(Cl)c(Cl)c1
O=C(c1cc(-c2ccccc2)on1)N1CCN(c2ccncc2)CC1
O=C(C1=C(O)C(=O)N(Cc2ccccc2)C1c1ccncc1)c1ccco1 (stereo not drawn)
COc1cc(Cc2nccc3cc(OC)c(OC)cc23)c(S(=O)(=O)O)cc1OC
CC=Cc1ccc2n(c1=O)C[C@H]1[C@H](CO)[C@@H](C(=O)NC3CCC3)[C@@H]2N1S(=O)(=O)c1cn(C)cn1 (mixture of isomers)
Cc1cc(C)c(C(N)=O)c(Nc2cccc3ccccc23)n1
COc1ccc(Nc2nnc(-c3ccc(C(N)=O)cc3)c3ccccc23)cc1
C[C@@H]1CN([C@@H](C)CO)C(=O)c2cc(NS(=O)(=O)c3cccs3)ccc2O[C@H]1CN(C)CC1CCCCC1
COc1ccc(-c2cnc3c(c2)C(=O)N([C@@H](C)CO)C[C@@H](C)[C@@H](CN(C)Cc2cccnc2)O3)cc1
C/C(=C\C(=O)c1ccccc1)Nc1ccc(N2CCOCC2)cc1
CCCc1nnc(NS(=O)(=O)c2ccc(C)cc2)o1
Cc1ccc(S(=O)(=O)n2nc(C)c(C#N)c2N)cc1
COC(=O)c1c(N)n(-c2ccc(NC(C)=O)cc2)c2nc3ccccc3nc12
CC(C)C#Cc1ccc2c(c1)O[C@@H](CN(C)C(=O)CN(C)C)[C@@H](C)CN([C@@H](C)CO)S2(=O)=O
C[C@@H]1CCCCO[C@H](CN(C)Cc2ccncc2)[C@H](C)CN([C@H](C)CO)C(=O)c2cc(NC(=O)C3CCCCC3)ccc2O1
CC(C)NC(=O)Nc1ccc2c(c1)C(=O)N([C@H](C)CO)C[C@H](C)[C@@H](CN(C)C(=O)Cc1ccccc1)OCCCC[C@H](C)O2
CC(C)NC(=O)N(C)C[C@H]1OCCCC[C@H](C)Oc2ccc(NC(=O)Nc3ccccc3)cc2C(=O)N([C@H](C)CO)C[C@@H]1C
COc1ccc(NC(=O)Nc2ccc3c(c2)C(=O)N([C@H](C)CO)C[C@@H](C)[C@@H](CN(C)C(=O)CCC(F)(F)F)OCCCC[C@H](C)O3)cc1
CN(C)C(=O)c1cccc(-c2ccc3c(c2)[C@@H]2[C@@H](CCN2C(=O)c2cccnc2)[C@@H](CO)N3)c1
O=C(C[C@H]1C=C[C@H](NS(=O)(=O)c2ccc(F)cc2)[C@H](CO)O1)N1CCN(c2ccccc2)CC1
C[C@H](CO)N1C[C@H](C)[C@@H](CN(C)Cc2ccccn2)Oc2ncc(C#CC3(O)CCCC3)cc2C1=O
COc1ccc(OC)c(-n2nnnc2SCC(=O)Nc2ccccc2OC)c1
CC(=O)N(C)C1=C(O)c2ccccc2C(=O)C1=O
O=C(Nc1ccc2c(c1)OCO2)c1ccc2c(c1)OCO2
COc1ccc(OC)c2nc3c(C(=O)NCCN(C)C)cccc3nc12
CN(C)CCNC(=O)c1cc(-c2ccccc2)on1
CCn1cc(/C=C2/SC(=S)NC2=O)c(C)n1
Nc1ccc2nn(-c3ccc(F)cc3)nc2c1
Cc1ccc(CNC(=O)c2cc(-c3ccccc3)on2)cc1
COc1ccc(C2=C(C)CC(C)(C)NC2=O)cc1OC
O=c1ccc(-c2ccc(S(=O)(=O)Nc3ccc(F)cc3)s2)n[nH]1
O=C(NCc1ccccc1)c1cc(-c2ccccc2)on1
O=C(Nc1ncc2ccccc2n1)c1cc(-c2ccccc2)on1
Cn1c(NC(=O)c2cc(-c3ccccc3)on2)nc2ccccc21
O=C(NCCN1CCCCC1)c1cc(-c2ccccc2)on1
CCCCNC(=O)c1cc(-c2ccccc2)on1
O=c1c(C=NCCCn2ccnc2)c(-c2ccccc2)[nH]n1-c1nc2ccccc2s1
Cc1[nH][nH]c(=O)c1C(c1ccc(Br)cc1)c1c(C)[nH][nH]c1=O
Cc1[nH][nH]c(=O)c1C(c1ccc(Cl)cc1)c1c(C)[nH][nH]c1=O
Cc1[nH][nH]c(=O)c1C(c1ccc(O)c(Br)c1)c1c(C)[nH][nH]c1=O
O=C(C[C@@H]1CC[C@H](NC(=O)Nc2cc(F)ccc2F)[C@@H](CO)O1)Nc1ccc(-c2ccccc2)cc1
COc1cc(C2C(C#N)=C(N)Oc3n[nH]c(C)c32)ccc1OC(=O)c1ccccc1 (stereo not drawn)
COC(=O)C1(NC(=O)CNC(=O)OCc2ccccc2)CCCC1 (Cbz-Gly-[Ac5c]-OMe)
Cn1c(N)c(C(=O)c2cc(-c3ccccn3)nc3ccccc23)c(=O)[nH]c1=O
CCN(CC)CCCNc1nc2ccccc2c2[nH]c3ccc(OC)cc3c12
Cc1c(NC(=O)c2cccnc2C(=O)O)cccc1C(=O)O
N#Cc1ccc(CC(=O)c2ccccc2)[nH]c1=O
C[C@H](CO)N1C[C@H](C)[C@H](CN(C)Cc2cccnc2)Oc2cc(C#CCN(C)C)ccc2S1(=O)=O
C[C@@H]1CN([C@H](C)CO)S(=O)(=O)c2ccc(C#Cc3ccccn3)cc2O[C@@H]1CN(C)C(=O)C1CC1

From PubChem BioAssay AID651703 (Broad Institute, 2012)
